Assay outcomes deposited in PubChem BioAssay by National Center for Advancing Translational Sciences (NCATS).
Only some compounds are listed: those with a hit (about 6.4% of all), similar ones and a draw of the others.
KinaseGlo FLuc = Counterscreen for Luciferase (Kinase-Glo TM) Inhibition | Potency, µM (doses to about 38.3 µM), for the others: top-dose activity change, negative = inhibition, usual class: inhibitors | Kinase-Glo luciferase, ATP luminescence, 8 min | actives 0.28% (n = 200,000); also: nearly all actives have a fitted effect of over 60% in size
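Substrate mix (final 50 mM imidazole pH 7.2, 50 mM KCl, 7 mM MgCl2, 10 uM ATP, 0.01% Tween 20, 0.05% BSA) plus pin-tool compound, then Kinase-Glo detection mix; 8 min ambient, luminescence read.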
RORgamma inh = qHTS for inhibitors of ROR gamma transcriptional activity; Nuclear receptor ROR-gamma (Mus musculus), P51450; Drosophila S2 Gal4-RORgamma UAS-luciferase reporter, 20 h; Potency, µM (titrated, usually from 53.6 µM), without a hit: top-dose activity change, negative = inhibition, usual class: inhibitors; actives 5.4% (n = 310,000); also: nearly all actives have a fitted effect of over 60% in size
Target sequence (P51450 whole entry, looked up, the tested form may be a part): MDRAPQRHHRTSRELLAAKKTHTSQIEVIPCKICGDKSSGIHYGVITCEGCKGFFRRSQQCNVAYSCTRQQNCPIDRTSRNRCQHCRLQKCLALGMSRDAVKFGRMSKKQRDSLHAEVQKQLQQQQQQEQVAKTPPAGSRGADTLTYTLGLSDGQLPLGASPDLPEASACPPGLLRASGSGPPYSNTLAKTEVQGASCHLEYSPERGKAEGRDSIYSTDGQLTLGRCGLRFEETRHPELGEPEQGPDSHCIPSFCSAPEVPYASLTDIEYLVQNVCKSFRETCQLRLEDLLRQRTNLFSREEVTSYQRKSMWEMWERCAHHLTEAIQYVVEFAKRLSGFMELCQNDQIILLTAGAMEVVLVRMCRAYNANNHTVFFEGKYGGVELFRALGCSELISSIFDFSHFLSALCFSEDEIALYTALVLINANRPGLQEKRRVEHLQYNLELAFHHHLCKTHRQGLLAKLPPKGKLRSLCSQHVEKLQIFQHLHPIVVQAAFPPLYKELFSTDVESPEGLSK
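Read-out: Photinus luciferase luminescence; inhibitors lower reporter signal. Insect Schneider cells with Gal4-ROR gamma fusion under metallothionein promoter, UAS reporter; 700 uM final copper sulfate induction, 20 hr, ambient temperature.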
Gal4-VP16 FLuc = VP16 counterscreen qHTS for inhibitors of ROR gamma transcriptional activity | Drosophila S2 Gal4-VP16 UAS-luciferase, luminescence, 20 h | Potency, µM (top dose mostly 53.6 µM), for the others: top-dose activity, negative = inhibition, most hits filed as inhibitors | actives 3.5% (n = 310,000) | AID 2546, 2010;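 also: Gal4-VP16 expression switched on by copper sulfate through the metallothionein promoter; nearly all actives have a fitted effect of over 50% in size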
* hit, by the source's call; ? = inconclusive; · = not tested or not shown; [ ] = remark or other dose. Calls follow the shape of the dose curve; as a rule, active = well fitted curve in the direction sought with a large enough effect; inconclusive = small, poorly fitted or top-dose-only effect, or another doubt; inactive = no such curve, though single readings can be large; an effect the other way counts as inactive or inconclusive. % is scaled to controls: 0 for no effect and ±100 for the full control effect; potency is read from the fitted curve at half-maximal effect.

SMILES	KinaseGlo FLuc	RORgamma inh	Gal4-VP16 FLuc
Cc1nc2cnc(N(C)C)nc2n(C[C@H]2CCCO2)c1=O	·	29.1%	-4.7%
CCCN=Cc1ccc(O)cc1	-0.1%	7.4%	0.3%
O=S(=O)(CCSc1ccc(C(F)(F)F)cn1)c1ccc(Cl)cc1	·	14.2%	17.6%
O=C(Nc1cccc(C(=O)O)c1)Nc1ccc2c(c1)OCO2	·	10µM*	11.2µM*
C/C(=N\Nc1ncnc2sc(C)c(C)c12)c1ccccn1	·	0.398µM*	0.794µM*
Cc1ccc(/C=N/n2c(COc3ccccc3)n[nH]c2=S)cc1	·	3.16µM*	?
Brc1ccc(NC(c2ccccc2)c2ccncc2)cc1 (stereo not drawn)	·	1.6%	-3.3%
NC(N)=NCCC[C@H](NC(=O)CC1(CC(=O)N2CCN(C3c4ccccc4NC(=O)c4ccccc43)CC2)CCCC1)C(=O)NCCn1c(=O)n(-c2ccccc2)n(-c2ccccc2)c1=O (stereo partly drawn)	-2.5%	-12.3%	2.5%
CCOC(=O)c1c(NC(=O)C2=C(C)NC(=S)NC2c2ccc(CC)cc2)sc(C)c1C (stereo not drawn)	-1.6%	3.55µM*	7.94µM*
COC(C(=O)Nc1ccc(S(=O)(=O)Nc2cccc3ccccc23)cc1)c1ccccc1 (stereo not drawn)	4.4%	39.8%	3.8%
CC(C)(C)c1ccc(-n2ncc3c2CCCC3NC(=O)CCCn2cncn2)cc1 (stereo not drawn)	·	32.8%	?
Cc1ccc2nc(N/N=C\c3cccc(C)n3)cc(C)c2c1	-2.9%[7.66 µM]	·	·
O=C(Oc1ccc(Br)cc1C(=S)N1CCCCC1)c1cc([N+](=O)[O-])cc([N+](=O)[O-])c1	-4.0%	17.8µM*	-0.5%
O=C(Nc1cccc(Cl)c1)c1ccc(F)c(S(=O)(=O)NCc2cccs2)c1	0.7%	14.9%	20µM*
CCn1c(=O)c(C(=O)NNC(=O)c2ccccc2F)c(O)c2ccccc21	·	7.94µM*	?
N#CCC(=O)Nc1ncc(Cc2ccccc2Cl)s1	-2.0%	12.6µM*	?
OC(CN1CCNCC1)Cn1c2ccc(Br)cc2c2cc(Br)ccc21 (stereo not drawn)	2.7%	?	?
COc1cc(/C=C/c2cccc[n+]2C)ccc1OCC(=O)Nc1ccccc1C	·	-8.2%	-8.4%
COc1ccc(OC)c(CCNC(=O)c2cccc(NC3=NC4CS(=O)(=O)CC4S3)c2)c1 (stereo not drawn)	·	-16.2%	-6.2%
COC(=O)[C@H](Cc1ccccc1)NC(=O)O[C@H]1C(=O)c2cc(OC)ccc2O[C@@H]1c1ccc(OC)c(Br)c1	-0.2%	-0.7%	9.9%
COc1ccccc1N1CN(CCc2ccccc2)CNC1=S	·	4.1%	?
C=CCNC(=S)N1CCN(Cc2ccccc2)CC1	-2.1%	-10.0%	-6.6%
Cc1ccccn1	·	12.7%	-7.6%
O=C(Nc1ccc2c(c1)CCC2)Nc1ccc(F)cc1F	·	5.4%	-1.9%
COCCn1c(=S)[nH]c2cc(C(=O)N3CCN(c4ccccc4OC)CC3)ccc2c1=O	·	14.1µM*	?
SMILES	KinaseGlo FLuc	RORgamma inh	Gal4-VP16 FLuc
Cc1ccc(C(c2cc(Cl)c3cccnc3c2O)N2CCN(C)CC2)cc1 (stereo not drawn)	·	1.26µM*	0.708µM*
COc1cccc2c1CCC1=CC(=O)CC[C@@]12C	-5.9%	1.4%	-4.7%
C[C@@]12CCC(=O)C=C1CC[C@@H]1[C@@H]2[C@H](O)C[C@]2(C)[C@@H]1CC[C@]2(O)C(=O)CO	-0.3%[17.1 µM]	-14.9%[16.9 µM]	-6.1%[17 µM]
Cc1[nH]nc2c1-c1nc3ccccc3nc1C(C)(C)C2	0.2%	3.98µM*	3.16µM*
Cc1cc(/C=C2\Sc3ccccc3N2C)cc(C)[n+]1CC1CCCO1 (stereo not drawn)	-2.8%	2.82µM*	2µM*
COc1ccc(-c2c(C(F)(F)F)[nH]n3c(=O)cc(-c4ccccc4)nc23)cc1	·	8.3%	-5.2%
N/C(Cc1ccc(Cl)cc1)=N\OC(=O)c1ccccc1	17.1%	-22.1%	-22.0%
COc1ccc(C2Oc3ccccc3C3=C2C(c2cccs2)n2ncnc2N3)cc1 (stereo not drawn)	-0.5%	?	2.51µM*
COc1ccc(CC(=O)N2CCN(c3ccc(F)cc3)CC2)cc1	·	10.1%	-8.0%
O=C(O)c1cnc2[nH]c3ccccc3n2c1=O	·	9.6%	-9.5%
CNCc1ccccc1Sc1cc(O)ccc1O	-1.0%	15.8µM*	?
Cc1ccc(C(C[N+](=O)[O-])c2c(-c3ccccc3O)[nH][nH]c2=O)cc1 (stereo not drawn)	0.1%	5.01µM*	11.2µM*
COc1ccc(C(NC(=O)c2cccnc2)c2cc(Cl)c3cccnc3c2O)cc1OC (stereo not drawn)	-1.7%	2µM*	3.98µM*
CC1(OC(=O)C2CCCC2)C(=O)C=C2C=C(c3ccsc3)N(C(CO)CO)C=C2C1=O (stereo not drawn)	-7.8%[7.66 µM]	4.8%	-0.2%
Cc1cc(C(=O)COC(=O)c2ccc3c(c2)OCO3)c(C)n1Cc1cccs1	1.5%	9.8%	-14.4%
S=C1NCN(C2CCCCC2)CN1c1ccccc1	·	22.4µM*	?
Cc1cc(C)c(NC(=S)NCCO)c(C)c1	·	-37.0%	1.7%
COC(=O)Cc1ccc(NC(=O)c2ccc(C(C)(C)C)cc2)cc1	-2.8%	1.58µM*	?
CCNC(=S)N/N=C/c1sccc1C	0.9%	0.398µM*	3.16µM*
Cc1ccc(O)c(CNc2cnc3ccccc3c2)c1	·	6.6%[1.91 µM]	17.3%
Cc1nc2ccccc2n1Cc1n[nH]c(=S)n1-c1ccc(Cl)cc1	-3.5%	?	-19.5%
O=c1oc(-c2ccc(Br)cc2)nc2ccccc12	·	-32.2%[1.91 µM]	-2.5%
C=CCC(C)(O)c1cccc(Br)c1 (stereo not drawn)	-0.2%	13.4%	-9.8%
O=C(O)c1ccc(-n2c(-c3cc(-c4ccco4)[nH]n3)n[nH]c2=S)cc1	2.8%	-17.7%	-4.6%
CCOC(=O)N/N=C\c1ccccc1OC/C=C/c1ccccc1	·	?	10.9%
SMILES	KinaseGlo FLuc	RORgamma inh	Gal4-VP16 FLuc
CC(=O)NCCNc1ncnc2ccc(-c3c(C)noc3C)cc12	·	11.2µM*	?
CCOc1ccc(CNC(=S)N/N=C/c2ccncc2)cc1	-0.1%	10µM*	12.6µM*
O=C(N/N=C/c1ccccc1C(=O)O)c1ccncc1	·	-14.2%	1.3%
COc1ccc(-c2c(C)c3ccc(O)cc3oc2=O)cc1	·	5.0%	4.0%
Cc1cccc(NC(=O)c2ccc(F)c(S(=O)(=O)NCc3ccco3)c2)c1	·	25.7%	4.6%
Cc1cc(/C=N/NC(N)=S)c(C)n1-c1ccc(Cl)cc1	0.6%	0.447µM*	1.12µM*
Cc1ccccc1Cn1c(-c2cncs2)nc2ccccc21	-3.3%	-1.7%	9.6%
CN(C)S(=O)(=O)c1cccc(NC(=O)c2ccc3nccnc3c2)c1	·	?	-5.1%
c1ccc2c(c1)SCc1c-2[nH]c2ccccc12	·	4.47µM*	10µM*
